Results as given in PubChem BioAssay AID1903 (Southern Research Specialized Biocontainment Screening …, 2009).
About 1,200 (0.39%) of roughly 310,000 compounds were called active. The rule behind the calls is not given here. Only a sample is shown. Measured potencies and affinities stand elsewhere.

Molecular target: Large T antigen (Simian virus 40) (UniProt P03070)
Test: TAg ATPase/helicase activity blockers – biochemical (AID 1903)
Conditions: SV40 large T antigen ATPase/helicase inhibition assay; at 20 µM; stronger effect = higher value

Chain of Large T antigen (Simian virus 40) (P03070 whole entry, looked up): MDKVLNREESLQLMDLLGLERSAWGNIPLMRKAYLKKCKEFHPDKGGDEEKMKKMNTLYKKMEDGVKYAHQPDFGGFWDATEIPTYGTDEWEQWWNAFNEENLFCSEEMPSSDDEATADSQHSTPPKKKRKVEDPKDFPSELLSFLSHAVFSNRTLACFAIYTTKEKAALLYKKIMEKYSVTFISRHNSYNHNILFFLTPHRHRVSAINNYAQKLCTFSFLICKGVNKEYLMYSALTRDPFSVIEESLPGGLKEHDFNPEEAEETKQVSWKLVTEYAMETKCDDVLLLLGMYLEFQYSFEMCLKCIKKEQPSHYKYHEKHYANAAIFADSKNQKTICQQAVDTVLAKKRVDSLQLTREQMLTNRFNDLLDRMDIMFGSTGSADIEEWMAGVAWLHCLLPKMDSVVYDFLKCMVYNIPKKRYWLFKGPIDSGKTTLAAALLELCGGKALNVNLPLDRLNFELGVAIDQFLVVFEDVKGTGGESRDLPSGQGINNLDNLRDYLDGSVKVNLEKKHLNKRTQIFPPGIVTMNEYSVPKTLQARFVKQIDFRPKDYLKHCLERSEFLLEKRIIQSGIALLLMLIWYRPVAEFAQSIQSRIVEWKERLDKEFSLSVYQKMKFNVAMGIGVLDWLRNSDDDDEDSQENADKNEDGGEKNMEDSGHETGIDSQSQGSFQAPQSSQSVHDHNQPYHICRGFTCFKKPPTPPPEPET

inhibition, inactive:
COC(=O)c1ccc(S(=O)(=O)N2C3CCC2CC(NC(=O)C2CC2)C3)cc1 (centres undefined) -2.31%
CCCCN(CCCC)CCCNC(=O)C12CN(Cc3ccccc3)CC1C(c1cccc([N+](=O)[O-])c1)=NO2 (centres undefined) 6.72%
Cc1cc(NCc2ccccc2)n2ncc(-c3ccccc3)c2n1 3.96%
CC(=O)OC[C@H]1O[C@@H](O/N=C/C[C@@H]2C=C[C@H](OC(C)=O)[C@@H](COC(C)=O)O2)[C@H](OC(C)=O)[C@@H](OC(C)=O)[C@@H]1OC(C)=O 7.46%
Cc1cc(NC(=O)C(C)SCC(=O)Nc2ccc(SC(F)F)cc2)no1 (centres undefined) 15.7%
Cc1ccc(C(=O)Cc2cc3ccccc3oc2=O)c(C)c1 9.25%
Oc1ccc(-c2nc3ccccc3s2)c(O)c1 21%
O=S(=O)(O)c1cc(O)ccc1O 25.8%
O=C(Cc1ccccc1)NCc1cccnc1 5.27%
CC(OC(=O)Cc1n[nH]c(=O)c2ccccc12)C(=O)Nc1cccc([N+](=O)[O-])c1 (centres undefined) 8.17%
COC(=O)c1cc(NS(=O)(=O)c2ccc(Cl)c(N3C(=O)c4ccc(C(=O)O)cc4C3=O)c2)cc(C(=O)OC)c1 11.3%
CCN1C(=O)C2(C(C(=O)c3ccc(C)o3)=C(O)C(=O)N2CCCN(C)C)c2ccccc21 (centres undefined) 27.5%
CCN1C(=O)C2(C(C(=O)c3cc4ccccc4o3)=C(O)C(=O)N2CCCN2CCOCC2)c2ccccc21 (centres undefined) 16.1%
CCC(=O)Nc1ccc(C(=O)NNC(=O)c2cccc(C)c2)cc1 5.14%
COc1cccc2c1-c1c(O)cccc1C2=O 9.33%
COc1cc(/C=C/c2ccc3cccc(O)c3n2)c(Br)cc1O 0.04%
O=C(CSc1nnc(-c2cccnc2)n1-c1ccccc1)Nc1ccc2c(c1)OCO2 18.3%
N#Cc1ccsc1NC(=O)CN1C(=O)NC2(CCCC2)C1=O 13.3%
CCCOc1ccc(N2C(=O)CC(NCC#N)C2=O)cc1 (centres undefined) 3.6%
Nc1c(-c2ccc(Cl)cc2)cnn1-c1cc(C(F)(F)F)cc(C(F)(F)F)c1 10.5%
O=C(O)C1CC(c2ccccc2)=Nc2ccccc2S1 (centres undefined) 19.3%
Oc1ccccc1C1=Nc2ccccc2N=C(c2cccs2)C1 12.3%
CCn1cc(S(=O)(=O)CC(=O)Nc2cc(C)ccc2C)c2ccccc21 3.58%
CC(=O)c1ccc(OCCCC(=O)NC2CCC(C)CC2)cc1 (centres undefined) 23.9%
